IL-1B inflam inh: qHTS for Inhibitors of Inflammasome Signaling: IL-1-beta AlphaLISA Primary Screen; THP-1 LPS/ATP IL-1B secretion, AlphaLISA, 16 h; stronger effect = lower value; activity change, % at 57.5 µM; 360,000 compounds, 4.7% hits; AID 743279, 2014; in the data active means activity change below about -50%; inconclusive means mostly about -30% to -49%; further: on the % scale 0 is the no-effect control and ±100 the full control effect
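THP-1 cells pretreated 1 hr with compounds (up to 57.5 uM final), then stimulated with LPS (250 ng/mL final) plus ATP (1.25 mM final); secreted IL-1B measured by AlphaLISA after 16 hr, decreased signal indicating inhibition.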
DT40 TDP1 no CPT: qHTS for Inhibitors of human tyrosyl-DNA phosphodiesterase 1 (TDP1): qHTS in cells in absence of CPT; Potency, µM (highest dose often 46.2 µM), for inactives: at the top dose activity change, negative = growth inhibition, usual class: inhibitors; AID 686978, 2013; DT40 Tdp1-/- hTDP1 cells, no CPT, ATP luminescence, 48 h; 420,000 compounds, 15% hits; further: potency means the concentration at half of the fitted maximal effect; on the % scale 0 is the no-effect control and ±100 the full control effect; nearly all actives have a fitted effect of over 55% in size
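Growth of hTDP1-complemented DT40 Tdp1-knockout cells is measured by ATP luminescence after at least 48 hr compound exposure at 37 °C, with DMSO substituting for the 20 nM CPT used in the parallel screen.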
TGFb SMAD3 inh: qHTS for Inhibitors of TGF-b. HepG2 CAGA-GFP TGF-b/SMAD3 reporter, GFP fluorescence, 18 h; TGF-beta stimulated, 500 pg/mL final. Potency, µM (titrated, usually from 46.1 µM), for inactives: at the highest dose activity, negative = inhibition, usual class: inhibitors. 410,000 compounds, 1.2% hits. AID 588855, 2011; further: potency means the concentration at half of the fitted maximal effect; on the % scale 0 is the no-effect control and ±100 the full control effect; nearly all actives have a fitted effect of over 65% in size
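HEPG2 CAGA-GFP cells (1000/well, DMEM with 1% FBS) were pre-incubated 2 h at 37 degrees C, given compound by pin tool, then stimulated with TGF-beta at 500 pg/mL final for 18 h before per-cell GFP fluorescence imaging.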
S-ASM inh: Inhibitors of Secretory Acid Sphingomyelinase (S-ASM): qHTS; Sphingomyelin phosphodiesterase (Homo sapiens), P17405; placental ASM, HMU-PC fluorogenic substrate, 60 min; Potency, µM (top dose mostly 57.5 µM), for the others: at the highest dose activity change, negative = inhibition, actives largely listed as inhibitors; 340,000 compounds, 0.006% hits; AID 504937, 2011; further: potency means the concentration at half of the fitted maximal effect
Target sequence (P17405 47-631 limits assumed): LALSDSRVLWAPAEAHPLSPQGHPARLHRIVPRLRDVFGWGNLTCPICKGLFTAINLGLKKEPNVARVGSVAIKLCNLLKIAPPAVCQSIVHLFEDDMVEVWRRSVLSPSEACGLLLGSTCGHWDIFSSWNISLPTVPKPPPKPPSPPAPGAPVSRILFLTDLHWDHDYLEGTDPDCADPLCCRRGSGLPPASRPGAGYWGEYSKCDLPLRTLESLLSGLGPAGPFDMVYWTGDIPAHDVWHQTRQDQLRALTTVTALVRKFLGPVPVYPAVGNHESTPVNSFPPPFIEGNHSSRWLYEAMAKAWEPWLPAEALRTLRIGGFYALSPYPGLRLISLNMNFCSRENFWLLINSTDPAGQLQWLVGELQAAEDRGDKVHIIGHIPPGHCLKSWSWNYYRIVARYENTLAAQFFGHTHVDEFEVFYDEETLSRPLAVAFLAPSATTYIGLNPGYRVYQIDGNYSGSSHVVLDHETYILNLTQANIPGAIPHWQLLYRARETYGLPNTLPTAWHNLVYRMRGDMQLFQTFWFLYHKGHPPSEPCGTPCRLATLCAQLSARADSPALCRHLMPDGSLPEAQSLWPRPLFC
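Steps: dispense placental human ASM, pin compound, wait 10 min at room temperature, add HMU-PC0 substrate at 9 uM final, incubate 60 min at 37 °C, add stop solution raising pH to 10, read fluorescence.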
HepG2 tox-1: qHTS for Inhibitors of TGF-b: Cytotox Counterscreen. 410,000 compounds, 0.76% hits. HepG2 CAGA-GFP viability, ATP luminescence, 18 h. Potency, µM (series often up to 46.1 µM), inactives show top-dose activity change, negative = cytotoxicity, actives largely listed as cytotoxic. AID 588856, 2011; further: potency means the concentration at half of the fitted maximal effect
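HepG2 CAGA-GFP cells (1000/well, DMEM with 1% FBS) received compound, then TGF-beta at 500 pg/mL final, and were incubated 18 hours at 37 degrees C. Viability was read by CellTiter-Glo luminescence. Media-only wells were set as complete cell-killing and DMSO as no toxicity.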
DT40 TDP1 CPT: qHTS for Inhibitors of human tyrosyl-DNA phosphodiesterase 1 (TDP1): qHTS in cells in presence of CPT | chicken DT40 Tdp1-/-;hTDP1 cells + 20 nM CPT, ATP luminescence, 48 h | Potency, µM (highest dose often 46.2 µM), without a hit: at the highest dose activity change, negative = growth inhibition, usual class: inhibitors | 420,000 compounds, 12% hits | AID 686979, 2013; further: potency means the concentration at half of the fitted maximal effect; on the % scale 0 is the no-effect control and ±100 the full control effect; nearly all actives have a fitted effect of over 55% in size
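Chicken DT40 Tdp1-/- cells complemented with human TDP1, 400 cells/well, exposed to compounds plus 20 nM camptothecin for at least 48 h at 37 C; viability read as ATP content by CellTiter-Glo luminescence.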
TGFb CAGA inh: qHTS for Inhibitors of TGF-b: Confirmation of Cherry Picks; Potency, µM (series often up to 46.1 µM), without a hit: top-dose activity, negative = inhibition, actives largely listed as inhibitors; shares compounds with TGFb SMAD3 inh; 1,600 compounds, 63% hits; HepG2 CAGA-GFP TGF-b reporter, GFP fluorescence, 18 h; cells stimulated with TGF-beta, 500 pg/mL; further: potency means the concentration at half of the fitted maximal effect; on the % scale 0 is the no-effect control and ±100 the full control effect; nearly all actives have a fitted effect of over 65% in size
HepG2 tox-2: qHTS for Inhibitors of TGF-b: Cytotox Counterscreen for Cherry Picks | 1,600 compounds, 27% hits | AID 720535, 2013 | Potency, µM (top dose mostly 46.1 µM), inactives show at the top dose activity, negative = cytotoxicity, hits mostly inhibitors | shares compounds with TGFb SMAD3 inh | HepG2 CAGA-GFP viability, ATP luminescence, 18 h; cells stimulated with TGF-beta, 500 pg/mL; further: potency means the concentration at half of the fitted maximal effect; on the % scale 0 is the no-effect control and ±100 the full control effect; nearly all actives have a fitted effect of over 70% in size
TGFb CCL64 inh: qHTS for Inhibitors of TGF-b: CCL64 Cells Orthogonal Assay for Cherry Picks; shares compounds with TGFb SMAD3 inh; CCL64 CAGA-GFP reporter, TGF-b stimulated, GFP fluorescence, 18 h; Potency, µM (doses to about 46.1 µM), inactives show at the highest dose activity, negative = inhibition, actives largely listed as inhibitors; 1,600 compounds, 41% hits; AID 720536, 2013; further: potency means the concentration at half of the fitted maximal effect; nearly all actives have a fitted effect of over 65% in size
TGFb COP inh: qHTS for Inhibitors of TGF-b: Hit Validation in HepG2 Cells using COP promoter | 1,600 compounds, 3% hits | shares compounds with TGFb SMAD3 inh | AID 720537, 2013 | HepG2 COP-GFP TGF-b reporter, GFP fluorescence, 18 h; cells stimulated by added recombinant TGF-beta | Potency, µM (doses to about 46.1 µM), inactives show top-dose activity, negative = inhibition, hits mostly inhibitors; further: potency means the concentration at half of the fitted maximal effect; nearly all actives have a fitted effect of over 70% in size
Numbers without * were called inactive; ? = inconclusive; / = no result shown. Sampled rows, rich in hits. Any-hit rate of the full collection: about 19%. Unless noted, the call rests on the fitted dose curve; in most records, active means well fitted curve in the direction sought with a large enough effect; inconclusive means small, poorly fitted or top-dose-only effect, or another doubt; inactive means no such curve, though single readings can be large; an effect the other way counts as inactive or inconclusive.

SMILES | IL-1B inflam inh | DT40 TDP1 no CPT | TGFb SMAD3 inh | S-ASM inh | HepG2 tox-1 | DT40 TDP1 CPT | TGFb CAGA inh | HepG2 tox-2 | TGFb CCL64 inh | TGFb COP inh
COc1ccc(/C=C/c2noc(-c3ccccc3O)n2)cc1 | -24.5 | ? | 1.4% | 16.6% | -32.2% | 5.7% | / | / | / | /
Cc1cccc(NC(=O)C2CCCN(S(=O)(=O)c3ccc4[nH]c(=O)ccc4c3)C2)n1 (stereo not drawn) | 18.0 | -9.9% | -6.7% | 0.1% | 2.5% | ? | / | / | / | /
Fc1ccc(-c2nn(-c3ccc(Cl)cc3)c3c2cnc2ccc(F)cc23)cc1 | / | -3.9% | 16.8% | / | 0.7% | 3.0% | / | / | / | /
Cc1ccc(-c2nn3c(C)nnc3c3ccccc23)cc1S(=O)(=O)NC(C)(C)CO | 97.8 | ? | -17.4% | 1.8% | -18.4% | ? | / | / | / | /
CC(=O)Nc1ccn(C2OC(C(COC(C)=O)NC(=O)C(C)NC(=O)OC(C)(C)C)C(OC(C)=O)C2OC(C)=O)c(=O)n1 (stereo not drawn) | / | / | 0.3% | / | -3.8% | / | / | / | / | /
CNC(=O)c1ccc2c(c1)N(Cc1ccccc1Cl)C(=O)c1ccccc1S2 | / | ? | -25.5% | / | -36.1% | ? | / | / | / | /
CCC(C)NS(=O)(=O)c1ccc(S(=O)(=O)N2CC=C(c3ccc(F)cc3)CC2)cc1 (stereo not drawn) | -25.6 | 18.4µM* | 8.91µM* | -3.6% | -32.2% | 16.4µM* | ? | -16.5% | ? | 15.4%
CCCC(=O)N1CCN(c2ccc(NC(=O)c3ccc([N+](=O)[O-])o3)cc2Cl)CC1 | -110.5* | 5.8µM* | 5.62µM* | -1.8% | 11.2µM* | 0.92µM* | 3.66µM* | 13µM* | 23.1µM* | ?
CN(CC(=O)Nc1ccccc1Cl)C(=O)c1ccccc1Sc1ccccc1C#N | -2.8 | -1.2% | -20.8% | 0.8% | -1.0% | ? | / | / | / | /
CC(C)C(=O)N1CCN(c2ccc(NC(=O)c3ccc([N+](=O)[O-])o3)cc2)CC1 | -104.0* | 11.6µM* | ? | -3.3% | -37.3% | 2.06µM* | 5.8µM* | 10.3µM* | ? | -21.9%
Cc1c(C(=O)Nc2nonc2-c2ccc(F)cc2)oc2ccc(F)cc12 | 60.5 | ? | 11.2µM* | -15.0% | -27.8% | ? | 13µM* | ? | ? | 55.8%
O=S(=O)(/C(=C/c1ccc(C(F)(F)F)cc1)c1nc2ccccc2[nH]1)c1ccccc1 | -103.6* | 2.91µM* | 5.01µM* | -0.2% | 7.94µM* | 2.59µM* | 2.91µM* | 2.59µM* | 1.84µM* | ?
CC(C)C[C@H]1CN([C@@H](Cc2ccc(O)cc2)CN2CCC[C@@H]2CN2C(=S)NC[C@@H]2Cc2ccccc2)C(=S)N1CC1CCCCCC1 | -16.7 | 20.6µM* | 10µM* | / | -4.9% | ? | ? | -8.7% | ? | 28.3%
Cc1ccc(-c2nc(-c3cc4cccc(OCc5ccccc5F)c4oc3=O)no2)cc1 | / | -10.2% | 0.1% | / | 5.7% | -8.9% | / | / | / | /
Cc1ccc2nc(N3CCN(C(=O)c4ccc(F)cc4)CC3)c(C#N)cc2c1 | -10.4 | 23.1µM* | 10µM* | 204.7% | -17.0% | ? | ? | -29.6% | ? | 1.4%
O=C(NC1CC2CCC(C1)N2Cc1ccccc1)c1ccccc1Br (stereo not drawn) | 7.1 | -19.0% | 0.8% | 1.2% | -20.3% | 8.2% | / | / | / | /
COc1ccccc1N1CCN(C(=O)c2ccc(-c3ccc(Cl)cc3)o2)CC1 | 41.1 | 2.31µM* | 8.91µM* | -18.5% | -46.3% | 3.66µM* | 13µM* | 11.6µM* | ? | 52.8%
COC(=O)Nc1ccc(OCc2ccccc2)cc1 | -3.4 | -12.7% | 4.3% | 7.3% | -6.9% | -26.5% | / | / | / | /
CCN(CC)S(=O)(=O)c1ccc2oc(SCC(=O)Nc3cc(C)on3)nc2c1 | -13.8 | 0.731µM* | 10µM* | -0.3% | -13.8% | 0.651µM* | ? | ? | -25.9% | 16.6%
O=C(CCCCCNC(=O)c1ccccc1)N/N=C/c1ccccc1O | 23.3 | -14.0% | -9.4% | 242.0% | -23.6% | -1.3% | / | / | / | /
CCOc1ccccc1NC(=O)c1c(NC(=O)C(C)Oc2ccc(Cl)cc2)sc2c1CCCCC2 (stereo not drawn) | / | ? | 5.6% | / | -3.8% | -28.6% | / | / | / | /
Nc1nnnn1/N=C/C(Br)=C/c1ccccc1 | -93.0* | 0.581µM* | 3.55µM* | 2.5% | -30.1% | 0.461µM* | ? | ? | ? | 33.7%
CCOC(=O)c1c(C)[nH]c(C(=O)N/N=C/c2ccc(Br)cc2)c1C | 13.9 | 0.0231µM* | 1.41µM* | -2.2% | 0.5% | 1.16µM* | 0.92µM* | -9.2% | ? | -17.6%
O=C(Nc1ccc(S(=O)(=O)N2CCc3ccccc32)cc1)c1ccc2c(c1)OCO2 | ? | ? | ? | -10.5% | -10.3% | ? | / | / | / | /
